# Source: PubChem BioAssay (National Center for Advancing Translational Sciences (NCATS))
# Vaccinia Venus: inhibitors of vaccinia virus (Venus reporter). Vaccinia virus Venus reporter expression, fluorescence. 330,000 compounds, 0.46% hits. Potency, µM (doses to about 36.5 µM), inactives show at the highest dose activity change, negative = inhibition, usual class: inhibitors; calls by dose curve; tested in A549 cells; further: nearly all actives have a fitted effect of over 30% in size
# Pf growth 96h: inhibits malaria parasite growth, 96 h. P. falciparum luciferase reporter growth, 96 h. Potency, µM (doses to about 28.7 µM), inactives show at the highest dose activity change, negative = inhibition, hits mostly inhibitors. 320,000 compounds, 6.9% hits. AID 504834
#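 Compounds incubated with erythrocytes infected by luciferase-expressing P. falciparum (2% hematocrit, 0.05% parasitemia final) for 96 hours, 37 C in 5% CO2. Growth inhibition scored as decreased luciferase luminescence.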
# Pf growth 48h: P. falciparum growth inhibition at 48 hours (one generation); P. falciparum luciferase growth in erythrocytes, 48 h; Potency, µM (doses to about 28.7 µM), inactives show at the highest dose activity change, negative = inhibition, usual class: inhibitors; 310,000 compounds, 5.9% hits; AID 504832
#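 Read-out is firefly luciferase luminescence from an integrated reporter in P. falciparum, so falling signal marks reduced parasite growth. Infected erythrocytes were at 2% hematocrit and 0.1% parasitemia (final) in Albumax-supplemented RPMI 1640.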
# Vaccinia mCherry: vaccinia inhibition (mCherry reporter); Vaccinia virus mCherry reporter infection, fluorescence; Potency, µM (series often up to 36.5 µM), without a hit: top-dose activity change, negative = inhibition, hits mostly inhibitors; 310,000 compounds, 0.63% hits; AID 720579; calls by dose curve; tested in A549 cells; further: nearly all actives have a fitted effect of over 35% in size
# AMA1 RON2 block: AMA1-RON2 (P. falciparum) interaction inhibition | AlphaScreen AMA1-biotinylated RON2 peptide binding | 360,000 compounds, 0.2% hits | Potency, µM (titrated, usually from 58.2 µM), without a hit: at the highest dose activity change, negative = inhibition, hits mostly inhibitors;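 further: 0% = vehicle wells and -100% = peptide control; nearly all actives have a fitted effect of over 45% in size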
#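 AMA1 (3D7) with his tag at 25 nM final met compounds first, then biotinylated RON2 peptide at 25 nM; detection used donor plus acceptor beads, 10 µg/mL apiece, read by AlphaScreen after 30 min at room temperature.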
# * = called active by the depositor; i = inactive; ? = inconclusive; · = not tested or not shown. Rows were chosen to be rich in hits. Some 8.7% of all compounds tested hit in one or more screens of this group. Unless noted, the call rests on the fitted dose curve; in most records, active means well fitted curve in the direction sought with a large enough effect; inconclusive means small, poorly fitted or top-dose-only effect, or another doubt; inactive means no such curve, though single readings can be large; an effect the other way counts as inactive or inconclusive. Unless noted, on the % scale 0 is the no-effect control and ±100 the full control effect; potency means the concentration at half of the fitted maximal effect.
SMILES,Vaccinia Venus,Pf growth 96h,Pf growth 48h,Vaccinia mCherry,AMA1 RON2 block
CN1CCN(C(=O)c2ccc3c(c2)N(Cc2c(F)cccc2Cl)C(=O)c2ccccc2S3)CC1,-16%,·,·,-11%,·
COc1cccc(OC)c1C(=O)N1CCOCC1,-2%,15µM*,-8%,i,-5%
CC(c1ccon1)N(C)C(=O)c1ccc2nc(Cc3cccc(Cl)c3)oc2c1 (stereo not given),·,?,12%,·,4%
Cc1c(CN2CCOc3ccc(C(C)(O)COc4ccccc4)cc3C2)cnn1C (stereo not given),5%,·,·,-16%,·
O=C(NCCCCCCNC(=O)c1ccccc1O)c1ccccc1O,-19%,?,8.3µM*,?,22%
O=C(NCCNC(=O)c1ccccc1O)c1ccccc1O,·,?,14%,·,16%
CCN1CCN(Cc2ccc(NC(=O)c3ccc(C)c(NC(=O)c4cccc5[nH]ccc45)c3)cc2C(F)(F)F)CC1,?,10µM*,12µM*,-17%,-20%
COCCCN1C(=O)c2[nH]nc(-c3cc(C)cc(C)c3O)c2C1c1ccc(O)c(OC)c1 (stereo not given),·,?,9.3µM*,·,31%
COc1cc2c(cc1OC)C(COc1cc(C)cc(C)c1)N(C(=O)COc1ccccc1)CC2 (stereo not given),-1%,·,·,-6%,·
O=[N+]([O-])c1cccc(S(=O)(=O)N2CCN(c3ccccn3)CC2)c1,·,10µM*,19%,·,7%
COc1ccc(C)cc1NC(=O)CN1C(=O)CCc2cc(S(=O)(=O)N3CCOCC3)ccc21,2%,·,·,-5%,·
O=S(=O)(c1ccccc1)c1nc(-c2ccco2)oc1NCCN1CCOCC1,·,30%,·,·,1%
Cc1ccc(C(=O)O/N=C/c2c(N3CCOCC3)n(C)c3ccccc23)cc1,·,3.3µM*,?,·,69%
COc1cc(C)nc(NCc2ccccc2)n1,4%,?,3%,-6%,-10%
COc1ccc2c(Sc3ccccc3)c(C(=O)NCCN(C)C)[nH]c2c1,-26%,·,·,?,·
CCc1cccc2sc(N(CCCN3CCOCC3)C(=O)CS(=O)(=O)c3ccccc3)nc12,-23%,?,9.3µM*,i,-22%
COc1cc(O)c(C(CCN2CCOCC2)c2cc(OC)c(OC)c(OC)c2)c(OC)c1 (stereo not given),-21%,?,?,-15%,6%
COc1cc(CCC(=O)N2CCN(c3ccc(N4CCOCC4)nn3)CC2)cc(OC)c1OC,·,7.4µM*,·,·,·
Cc1ccc(N2C(=O)N3[C@H](c4ccc(F)cc4)[C@@H]4C(=O)N(C5CCCCC5)C(=O)[C@@H]4[C@]3(Cc3ccccc3)C2=O)cc1,-14%,12µM*,0%,i,1%
CC(C)(C)c1nnc(N/N=C/c2cc(Br)ccc2O)n(N)c1=O,?,8.3µM*,3.3µM*,2.5µM*,-12%
CCOc1ccccc1NC(=O)N1CCc2c(sc(C)c2CC)C1c1ccccc1 (stereo not given),-10%,·,·,-7%,·
Cc1cc(N2CCN(c3ccccc3)CC2)n2cc(-c3ccccc3)nc2n1,-20%,7.4µM*,?,?,-17%
Cc1ccc(C)c(S(=O)(=O)c2c(N)n(/N=C/c3ccco3)c3nc4ccccc4nc23)c1,-2%,?,10µM*,-24%,-4%
NC(=O)c1cc(S(=O)(=O)NCc2cccs2)cs1,·,8.3µM*,42%,·,4%
Cc1ccc(C)c(Cn2c(=O)c3c(nc4n3CCN4c3ccccc3)n(C)c2=O)c1,-4%,·,·,-10%,·
SMILES,Vaccinia Venus,Pf growth 96h,Pf growth 48h,Vaccinia mCherry,AMA1 RON2 block
CCNc1nc(NCC)nc(ON=C(C)C)n1,·,2.1µM*,3.7µM*,·,·
COc1ccccc1/C=C/C=N/NC(=O)c1ccncc1,-9%,39%,0%,i,132%
CC(C)n1c(=O)c2oc3ccccc3c2n(Cc2ccccc2F)c1=O,-10%,·,·,-17%,·
CCCC(O)(c1ccc(Cl)cc1)C(CN1CCOCC1)c1ccc(Cl)cc1 (stereo not given),-5%,28%,1.9µM*,i,-1%
CCc1nc(NCC2CCCO2)c(C#N)c2c1COC(C)(C)C2 (stereo not given),-3%,?,?,i,-8%
CCOc1ccc(NC(=O)Cn2c(=O)nc(-c3ccccc3)c3ccccc32)cc1,-6%,·,·,-16%,·
OCCCCCN=c1cc(-c2ccccc2)oc2ccc(Cl)cc12,?,13µM*,?,-29%,7%
COC(=O)C1=C(c2ccc(OC(F)(F)F)cc2)C[C@@H]2CC[C@H]1N2C(=O)NCCc1ccccc1,?,?,3.7µM*,?,17%
